Results from PubChem BioAssay (NCI).
The panel holds about 79,000 compounds, 15% with a hit somewhere; the sample as a whole holds those more often. Calls of active or inactive are those of the source. Rule as the data show it: active = growth inhibition above about 70%; inactive = the rest.

Tests used:
[1] = NCI Yeast Anticancer Drug Screen. Data for the rad50 strain (AID 155);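 also: 0% = growth of vehicle-only cultures of the same strain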; settings: S. cerevisiae rad50 strain growth inhibition, stronger effect = higher value
Outline: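 Readout: growth inhibition relative to vehicle-treated cultures. Compound exposure was carried out in a genetically defined yeast strain deficient in DNA damage repair.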

[2] = NCI Yeast Anticancer Drug Screen. Data for the mec2-1 strain (AID 157); settings: S. cerevisiae mec2-1 strain, stronger effect = higher value
Outline: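 Growth inhibition is read against vehicle-treated controls after compound exposure of the mec2-1 yeast strain, which is defective in DNA damage repair or cell cycle control.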

[3] = NCI Yeast Anticancer Drug Screen. Data for the sgs1 mgt1 strain (AID 161);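 also: 0% = growth of cultures given vehicle only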; settings: S. cerevisiae sgs1 mgt1 strain, stronger effect = higher value
Outline: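 This yeast growth screen uses a strain with defined DNA-repair lesions; compound-treated growth is compared with vehicle-treated growth.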

[4] = NCI Yeast Anticancer Drug Screen. Data for the cln2 rad14 strain (AID 165);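 also: 0% = growth equal to vehicle treated cultures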; settings: S. cerevisiae cln2 rad14 strain, stronger effect = higher value
Outline: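 Growth inhibition, relative to vehicle-treated controls, is the read-out. The test organism is a yeast strain with defined genetic alterations, cln2 rad14.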

[5] = NCI Yeast Anticancer Drug Screen. Data for the bub3 strain (AID 167); settings: S. cerevisiae bub3 mutant strain, stronger effect = higher value
Outline: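 Readout: yeast growth inhibition, expressed relative to vehicle-only wells. The test organism is a mutant strain from a panel with lesions in DNA repair or checkpoint genes.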

[6] = NCI Yeast Anticancer Drug Screen. Data for the mlh1 rad18 strain (AID 175); settings: S. cerevisiae mlh1 rad18 strain growth inhibition, stronger effect = higher value
Outline: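 Cells of a genetically altered yeast strain, deficient in DNA damage repair, were treated with compound. Their growth was then compared with that of vehicle-treated cultures to give inhibition.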

[7] = at 5.0 µM (retest, dose inferred, filed as 0.5)
[8] = at 50.0 µM (retest, dose inferred, filed as 5.0)

Measured: growth inhibition

CN(C)CC1(C)CC/C(=C\c2ccc(Cl)cc2)C1=O (stereo not given)
active: [6]; at 50.0 µM 71.1%
inactive: [1]; [7] 3% | [1]; [8] 28% | [1]; at 50.0 µM 62% | [2]; [7] -14% | [2]; [8] 16% | [2]; at 50.0 µM 38.2% | [3]; [7] 7% | [3]; [8] 39% | [3]; at 50.0 µM 67.7% | [4]; [7] 10% | [4]; [8] 36% | [4]; at 50.0 µM 52.5% | [5]; [7] 15% | [5]; [8] 65% | [5]; at 50.0 µM 35.4% | [6]; [7] 9% | [6]; [8] 57%

CC(=O)Oc1ccc2cc(-c3ccccc3OC(C)=O)c(=O)oc2c1
active: [3]; at 50.0 µM 77.2% | [6]; at 50.0 µM 74.5%
inactive: [1]; [7] 12% | [1]; [8] 23% | [1]; at 50.0 µM 48.1% | [2]; [7] -11% | [2]; [8] -15% | [2]; at 50.0 µM 43.7% | [3]; [7] 3% | [3]; [8] 30% | [4]; [7] -6% | [4]; [8] 31% | [4]; at 50.0 µM 30.2% | [5]; [7] -15% | [5]; [8] 8% | [5]; at 50.0 µM 57.8% | [6]; [7] 12% | [6]; [8] 0%

O=c1[nH]c2c([N+](=O)[O-])cc(Cl)cc2nc1/C=C(\O)c1ccc(F)cc1
active: [1]; at 50.0 µM 71.1% | [3]; at 50.0 µM 73.4% | [6]; at 50.0 µM 87.3%
inactive: [1]; [7] 12% | [1]; [8] 64% | [2]; [7] -6% | [2]; [8] 23% | [2]; at 50.0 µM 42.8% | [3]; [7] 3% | [3]; [8] 54% | [4]; [7] 5% | [4]; [8] 42% | [4]; at 50.0 µM 42.2% | [5]; [7] 2% | [5]; [8] 41% | [5]; at 50.0 µM 43.5% | [6]; [7] -3% | [6]; [8] 65%

COc1ccc(OC)c(CC(Cl)(C#N)C#N)c1
active: [1]; [8] 99% | [1]; at 50.0 µM 98.2% | [2]; [8] 100% | [2]; at 50.0 µM 99.8% | [3]; [8] 99% | [3]; at 50.0 µM 99.7% | [4]; [8] 99% | [4]; at 50.0 µM 99% | [5]; [8] 99% | [5]; at 50.0 µM 99.8% | [6]; [8] 99% | [6]; at 50.0 µM 99.6%
inactive: [1]; [7] 33% | [2]; [7] 48% | [3]; [7] 48% | [4]; [7] 20% | [5]; [7] 34% | [6]; [7] 61%

COc1cc2c(cc1OC)[C@H]1C(=O)c3cc4c(cc3[C@H]1N(C)C2=O)OCO4
inactive: [1]; [7] -1% | [1]; [8] 0% | [1]; at 50.0 µM 10.3% | [2]; [7] 1% | [2]; [8] -2% | [2]; at 50.0 µM 11.9% | [3]; [7] -8% | [3]; [8] -4% | [3]; at 50.0 µM -2.35% | [4]; [7] -6% | [4]; [8] -1% | [4]; at 50.0 µM 50.4% | [5]; [7] -7% | [5]; [8] 1% | [5]; at 50.0 µM 27.7% | [6]; [7] 0% | [6]; [8] -32% | [6]; at 50.0 µM 39.8%

N=C(N)c1ccc(/C=C/c2ccc(C(=N)N)cc2)cc1
active: [1]; [8] 80% | [1]; at 50.0 µM 85.8% | [2]; [8] 91% | [2]; at 50.0 µM 81% | [3]; [8] 87% | [3]; at 50.0 µM 74% | [4]; [7] 75% | [4]; [8] 84% | [5]; [7] 82% | [5]; [8] 94% | [5]; at 50.0 µM 87.5% | [6]; [7] 90% | [6]; [8] 95% | [6]; at 50.0 µM 90.2%
inactive: [1]; [7] 69% | [2]; [7] 59% | [3]; [7] 57% | [4]; at 50.0 µM 67.6%

COc1ccc(-c2nc(C)[nH]c(=O)c2Cc2c(O)ccc3ccccc23)cc1
inactive: [1]; [7] 3% | [1]; [8] 50% | [2]; [7] -4% | [2]; [8] 4% | [2]; at 50.0 µM 10.3% | [3]; [7] 1% | [3]; [8] 8% | [4]; [7] 4% | [4]; [8] 7% | [4]; at 50.0 µM 22% | [5]; [7] 0% | [5]; [8] 1% | [5]; at 50.0 µM 4.45% | [6]; [7] 2% | [6]; [8] 2%
active: [1]; at 50.0 µM 98.5% | [3]; at 50.0 µM 97.8% | [6]; at 50.0 µM 97%

CC1(C)OC2COC3(CNO)OC(C)(C)OC3C2O1 (stereo not given)
inactive: [1]; [7] 0% | [1]; [8] -4% | [1]; at 50.0 µM 22.5% | [2]; [7] -1% | [2]; [8] 1% | [2]; at 50.0 µM 32.6% | [3]; [7] -7% | [3]; [8] -2% | [4]; [7] -5% | [4]; [8] 8% | [4]; at 50.0 µM 25.1% | [5]; [7] 3% | [5]; [8] 5% | [5]; at 50.0 µM 63.9% | [6]; [7] -10% | [6]; [8] -2% | [6]; at 50.0 µM 69.7%
active: [3]; at 50.0 µM 83.1%

COc1ccc(CN2C(=O)C(Cl)=C(Cl)C2=O)c(OC)c1
inactive: [1]; [7] -1% | [1]; [8] 50% | [2]; [7] 4% | [2]; [8] 59% | [3]; [7] -2% | [4]; [7] -4% | [4]; [8] 27% | [5]; [7] -2% | [5]; [8] 68% | [6]; [7] -2% | [6]; [8] 44%
active: [1]; at 50.0 µM 99.5% | [2]; at 50.0 µM 99.7% | [3]; [8] 73% | [3]; at 50.0 µM 99.6% | [4]; at 50.0 µM 99% | [5]; at 50.0 µM 99.5% | [6]; at 50.0 µM 99.5%

Cc1ccc(OC/C=C/c2cccc(C#N)c2)cc1
inactive: [1]; [7] -3% | [1]; [8] 2% | [1]; at 50.0 µM -0.45% | [2]; [7] 3% | [2]; [8] -2% | [2]; at 50.0 µM 11.2% | [3]; [7] 0% | [3]; [8] 18% | [3]; at 50.0 µM -2.05% | [4]; [7] -6% | [4]; [8] -11% | [4]; at 50.0 µM 44% | [5]; [7] 0% | [5]; [8] 12% | [5]; at 50.0 µM -0.9% | [6]; [7] -5% | [6]; [8] -1% | [6]; at 50.0 µM 43.5%
